Assay results reported in PubChem BioAssay (NCATS).
“And” between values parts separate entries of the source, which are not always exact repeats. Equal entries are not always repeated. Results filed as inconclusive are left out. The source made the active and inactive calls. Unless noted, calls follow the shape of the dose curve; as a rule, active = well fitted curve in the direction sought with a large enough effect; inconclusive = small, poorly fitted or top-dose-only effect, or another doubt; inactive = no such curve, though single readings can be large; an effect the other way counts as inactive or inconclusive.

Key:
[1] = Cell Viability - HepG2 (AID 433; calls by dose curve;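 also: potency is read from the fitted curve at half-maximal effect; potency for ATP loss meaning cytotoxicity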); conditions: qHTS
In short: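 ATP luminescence (CellTiter-Glo) after 40 h compound exposure, 37 °C, HepG2, 1500 cells/well, complete medium. Normalized: DMSO = basal, 100 uM tamoxifen = 100% inhibition. AC50 via standard Hill equation.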

[2] = Cell Viability - MRC5 (AID 434; calls by dose curve;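 also: potency is read from the fitted curve at half-maximal effect; cells exposed to compound for 40 hours at 37 °C; potency reflects cytotoxicity seen as loss of intracellular ATP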); conditions: MRC5 lung fibroblast viability, qHTS
In short: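 Decrease in intracellular ATP, quantified by luciferase light output, reflects compound toxicity toward MRC5 cells exposed for 40 hr in complete culture medium. Concentration-response curves, scaled between DMSO and 100 uM tamoxifen, gave AC50 values.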

[3] = molecular target: Mitogen-activated protein kinase 10 (Mus musculus) (UniProt Q61831); assay: JNK3 AlphaScreen Assay (AID 530; active = well fitted curve in either direction with a large enough effect, not every such curve was filed as active;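 also: kinase came from lysate of stimulated human HepG2 cells; signal reports phosphorylation of biotinylated GST-cJun 1-79 at Ser73 with 10 µM ATP; % is scaled to controls: 0 for no effect and ±100 for the full control effect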)
In short: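 Biotinylated GST-cJun(1-79) served as substrate for JNK3 in HepG2 lysates stimulated with IL-1beta and TNF-alpha. ATP was 10 uM final, pH 7.6. Ser73 phosphorylation was quantified by AlphaScreen (680 nm excitation).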

[4] = Cell Viability - HUV-EC-C (AID 542); also: % is scaled to controls: 0 for no effect and ±100 for the full control effect; nearly all actives have a fitted effect of over 35% in size
In short: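 Concentration-dependent ATP loss in HUV-EC-C cells is the measure. Exposure lasts 40 hr at 37 °C; luminescence follows CellTiter-Glo addition, and Hill fits give AC50.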

[5] = Cell Viability - SH-SY5Y (AID 544); conditions: SH-SY5Y neuroblastoma cell viability; viability change, negative = cytotoxic: at 92.2 µM (top of the series);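 also: 0% = DMSO alone and -100% = 100 µM tamoxifen; nearly all actives have a fitted effect of over 55% in size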
In short: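 Quantitative HTS in SH-SY5Y neuroblastoma cells, 40 hr treatment at 37 °C, ATP content by luciferase luminescence; AC50 from Hill fits.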

[6] = Cell Viability - Renal Proximal Tubule (AID 545); conditions: renal proximal tubule cells viability; at 91.7 µM (top of the series), primary cells of rat origin unless noted;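 also: 0% = DMSO only and -100% = 100 µM tamoxifen; nearly all actives have a fitted effect of over 40% in size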
In short: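 Rat kidney proximal tubule cells, freshly isolated; 1000 cells/well, 5 hr settle, compound 40 hr 37 °C. CellTiter-Glo 20 min RT, luminescence read. AC50 by standard Hill fit.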

[7] = Cell Viability - Mesenchymal (AID 546);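 also: cells exposed to compound for 40 hours before reading; 0% = DMSO only and -100% = 100 µM tamoxifen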
In short: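 In this qHTS cytotoxicity format, glomerulus-derived human mesenchymal kidney cells received compound for 40 hr, then luciferase-based ATP quantitation. Concentration-response data were fitted with the Hill equation.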

[8] = Cellular Toxicity (caspase-3) HUV-EC-C (AID 656);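 also: 0% = DMSO basal and 100% = 100 µM tamoxifen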
In short: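 Luminescent caspase-3/7 activation (aminoluciferin substrate cleavage) in HUV-EC-C cells after 16 hr compound exposure, 37°C. Signal normalized to DMSO basal and 100 uM tamoxifen as 100%; AC50 from concentration-response fitted with the Hill equation.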

[9] = Cellular Toxicity (caspase-3) SHSY5Y (AID 657)
In short: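 Luminescent caspase-3/7 readout (aminoluciferin release) in SH-SY5Y cells after 16 h compound exposure in complete medium. Activity scaled between DMSO basal and 10 uM staurosporine as 100%; concentration-response fitted to Hill equation for AC50.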

[10] = Cellular Toxicity (caspase-3) MRC-5 (AID 659);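 also: 0% = DMSO basal and 100% = 10 µM staurosporine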
In short: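 Apoptosis readout in MRC-5 cells: luciferase light generated after caspase 3/7 cleaves a peptide-aminoluciferin substrate, measured post 16 hr compound incubation at 37 °C.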

[11] = Cellular Toxicity (caspase-3) Mesangial (AID 660);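 also: combined caspase 3 and 7 activity read by Caspase-Glo luminescence; cells exposed to compound for 16 h before the caspase read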
In short: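 AC50 values come from Hill-equation fits of caspase 3/7 activation, measured as Caspase-Glo luminescence in human glomerular mesangial cells exposed to compound for 16 h at 37 °C; 100% set by 100 uM tamoxifen.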

[12] = Cell Viability - LYMP1-002 - Assay at 16 hr (AID 948);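 also: 0% = DMSO alone and full effect = 92 µM tetraoctylammonium bromide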
In short: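 LYMP1-002 human lymphoblastoid cells, 2500/well; 5 hr 37 C; cpd 16 hr 37 C; CellTiter-Glo 30 min RT; luminescence (ATP). Concentration-response, Hill-fit AC50. Pos ctrl tetraoctylammonium bromide.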

[13] = MultiTox-Fluor Cytotoxicity Assay - LYMP1-003 - Dead Cells (AID 961); also: nearly all actives have a fitted effect of over 70% in size
In short: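 Dead-cell protease release, detected as bis-AAF-R110 fluorescence at 485/520 nm, was measured in LYMP1-003 cells after 16 h compound treatment at 37 C. AC50 values came from Hill-modeled qHTS curves normalized to DMSO (0%) and 15 uM tetraoctylammonium bromide (100%).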

[14] = Cell Viability - LYMP1-003 - Assay at 24 hr (AID 963);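 also: plate controls were DMSO only for no effect and tetraoctylammonium bromide positive control for full effect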
In short: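 The lymphoblastoid line was treated with titrated compounds for 24 hours, and viable cell number estimated from luciferase-based ATP luminescence.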

[15] = Cell Viability - LYMP2-015 (AID 971);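 also: cells exposed to compound for 24 h; 0% = DMSO only and full effect = 92 µM tetraoctylammonium bromide; nearly all actives have a fitted effect of over 55% in size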
In short: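 AC50 values reflect Hill-model fits of ATP-based luminescence (CellTiter-Glo) from a human lymphoblastoid line, 2500 cells/well, treated 24 hr at 37 C.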

[16] = Cell Viability - LYMP2-025 (AID 976);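 also: cells exposed to compound for 24 h at 37 °C; plate controls were DMSO only for no effect and tetraoctylammonium bromide control for full effect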
In short: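 Luminescent ATP readout after 24 hr treatment of a human lymphoblastoid line (LYMP2-025, 2500 cells/well, 37 C). Reagent developed 30 min at room temperature; AC50 fitted with the Hill equation.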

[17] = qHTS Assay for Identification of Small Molecule Inducers of Hypoxia Response (AID 2120; active = well fitted curve in the direction sought with a large enough effect in the signal ratio, with a control signal flat, not every such curve was filed as active; the % refers to the signal ratio; also: 0% is about no effect)
In short: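 HRE-bla ME-180, 2500 cells/well, 0.5% dialyzed FBS medium; cpd titration, 17 h 37 degrees C; CCF4 2.5 h RT; Ex 405, Em 460/530 ratio -> %Activity, AC50.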

[18] = qHTS assay for small molecule agonists of the antioxidant response element (ARE) signaling pathway measured by Nrf2-dependant transcriptional activity - cell viability counter screen (AID 720653; active = well fitted curve in the direction sought with a large enough effect in the repeat runs; an effect the other way counts as inactive or inconclusive; also: % is scaled to controls: 0 for no effect and ±100 for the full control effect); conditions: ARE-bla HepG2 viability, CellTiter-Glo ATP luminescence, 16 h; hits give low values
In short: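 ARE-bla HepG2 cells (2,000/well) rested 5 hrs at 37C/5% CO2, then exposed to compounds in DMSO for 16 hrs. Viability was read in the same wells as intracellular ATP by luminescence, 30 min at room temperature after reagent addition.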

[19] = qHTS assay for cell viability of HEK293 cells (AID 743288); conditions: ATP luminescence (CellTiter-Glo), 18 h; max response: hits give low values; also: % is scaled to controls: 0 for no effect and ±100 for the full control effect; nearly all actives have a fitted effect of over 50% in size
In short: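 ATP luminescence (CellTiter-Glo) reports metabolically competent cell number after parental HEK293 cells, 2,000/well, were treated with DMSO-dissolved compounds for 18 h at 37 C; reagent incubation 30 min, room temperature.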

[20] = qHTS assay for cell viability of the p53RE-bla HCT-116 cell line (AID 743292); also: % is scaled to controls: 0 for no effect and ±100 for the full control effect; nearly all actives have a fitted effect of over 55% in size
In short: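 Readout: CellTiter-Glo luminescence after 30 min RT. Treatment: compounds in DMSO, 16 h, 37 C. Cells: CellSensor p53RE-bla HCT-116, 4,000/well, preincubated 5 h.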

CC(O)CCl (stereo not given)
inactive: Potency [1] > 92 µM | Potency [2] > 92 µM | outcome [3] | Potency [4] | Potency [5] | activity change, negative = cytotoxicity [6] -0.642% | outcome [7] | outcome [8] | outcome [9] | outcome [10] | outcome [11] | Potency [12] | Potency [13] | Potency [14] | Potency [15] | Potency [16] | outcome [17] | max response [18] -0.544% and -11.8% | max response [19] 2.39% and -2.48% | Potency [20]

Cc1nnc2ccc(-c3cccc(C(F)(F)F)c3)nn12
inactive: outcome [3]

O=[N+]([O-])c1ccc(Cl)c(Cl)c1
inactive: Potency [1] > 92 µM | Potency [2] > 92 µM | outcome [3] | Potency [4] | Potency [5] | activity change, negative = cytotoxicity [6] -5.41% [at 91.7 µM] | outcome [7] | outcome [8] | outcome [9] | outcome [10] | outcome [11] | Potency [12] | Potency [13] | Potency [14] | Potency [15] | Potency [16] | outcome [17] | max response [18] -14.5% | max response [19] 7.83% | Potency [20]

COc1ccc(N)cc1
inactive: Potency [1] > 92 µM | Potency [2] > 92 µM | outcome [3] | Potency [4] | Potency [5] | activity change, negative = cytotoxicity [6] 0.402% and -5.11% | outcome [7] | outcome [8] | outcome [9] | outcome [10] | outcome [11] | Potency [12] | Potency [13] | Potency [14] | Potency [15] | Potency [16] | outcome [17] | max response [18] 6.52% and -14.8% | max response [19] 2.27% and -1.78% | Potency [20]

CCCCCCCC(=O)Cl
inactive: Potency [1] > 92 µM | Potency [2] > 92 µM | outcome [3] | Potency [4] | Potency [5] | activity change, negative = cytotoxicity [6] -1.44% | outcome [7] | outcome [8] | outcome [9] | outcome [10] | outcome [11] | Potency [12] | Potency [13] | Potency [14] | Potency [15] | Potency [16] | outcome [17] | max response [18] 7.34% | max response [19] -11% | Potency [20]

CC(C)CN1CC[C@@]2(CCCN(C(=O)Oc3ccccc3)C2)C1
inactive: outcome [3]

c1ccc(CN2CCCC3(CCNCC3)C2)cc1
inactive: outcome [3]

C1CCC2CCCCC2C1 (stereo not given)
inactive: Potency [1] > 92 µM | Potency [2] > 92 µM | outcome [3] | Potency [4] | Potency [5] | activity change, negative = cytotoxicity [6] -9.71% | outcome [7] | outcome [8] | outcome [9] | outcome [10] | outcome [11] | Potency [12] | Potency [13] | Potency [14] | Potency [15] | Potency [16] | outcome [17] | max response [18] 2.05% | max response [19] 0.933% | Potency [20]

Clc1ccc(CO[C@@H](Cn2ccnc2)c2ccc(Cl)cc2Cl)cc1
inactive: outcome [3]

C=CC(C)=O
inactive: Potency [1] > 92 µM | Potency [2] > 92 µM | outcome [3] | Potency [4] | Potency [5] | activity change, negative = cytotoxicity [6] 14% | outcome [7] | outcome [8] | outcome [9] | outcome [10] | outcome [11] | Potency [12] | Potency [13] | Potency [14] | Potency [15] | Potency [16] | outcome [17] | max response [18] 0.624% | max response [19] 0.318% | Potency [20]

CC(C)CN1CCCC2(CCN(C(=O)Oc3ccccc3)CC2)C1
inactive: outcome [3]

C=CC1CC=CCC1 (stereo not given)
inactive: Potency [1] > 92 µM | Potency [2] > 92 µM | outcome [3] | Potency [4] | Potency [5] | activity change, negative = cytotoxicity [6] 3.71% | outcome [7] | outcome [8] | outcome [9] | outcome [10] | outcome [11] | Potency [12] | Potency [13] | Potency [14] | Potency [15] | Potency [16] | outcome [17] | max response [18] 1.14% and 1.26% | max response [19] -5.12% and -6.19% | Potency [20]

CCN(CC)c1ccccc1
inactive: Potency [1] > 92 µM | Potency [2] > 92 µM | outcome [3] | Potency [4] | Potency [5] | activity change, negative = cytotoxicity [6] -4.65% | outcome [7] | outcome [8] | outcome [9] | outcome [10] | outcome [11] | Potency [12] | Potency [13] | Potency [14] | Potency [15] | Potency [16] | outcome [17] | max response [18] 7.99% | max response [19] -9.99% | Potency [20]
